# PubChem BioAssay AID1032 (The Scripps Research Institute Molecular Screening Center, 2008)
# Hit rate of the full screen: of about 200,000 compounds, about 670 (0.34%) were called active. Rule as the data show it: active = activation above about 22%; inactive = the rest. For the sample, actives were picked, then their nearest neighbours and some compounds at random.
# Biological target: Peroxisome proliferator-activated receptor gamma (Homo sapiens) (UniProt P37231)
# Experiment: agonists of PPARg-SRC-2 recruitment, primary screen, biochemical, HTS (AID 1032);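 also: 0% = vehicle and 100% = reference agonist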
# Conditions: PPARgamma LBD-SRC-2 recruitment, at 8 µM, stronger effect = higher value
# Chain of Peroxisome proliferator-activated receptor gamma (Homo sapiens) (P37231 whole entry, looked up): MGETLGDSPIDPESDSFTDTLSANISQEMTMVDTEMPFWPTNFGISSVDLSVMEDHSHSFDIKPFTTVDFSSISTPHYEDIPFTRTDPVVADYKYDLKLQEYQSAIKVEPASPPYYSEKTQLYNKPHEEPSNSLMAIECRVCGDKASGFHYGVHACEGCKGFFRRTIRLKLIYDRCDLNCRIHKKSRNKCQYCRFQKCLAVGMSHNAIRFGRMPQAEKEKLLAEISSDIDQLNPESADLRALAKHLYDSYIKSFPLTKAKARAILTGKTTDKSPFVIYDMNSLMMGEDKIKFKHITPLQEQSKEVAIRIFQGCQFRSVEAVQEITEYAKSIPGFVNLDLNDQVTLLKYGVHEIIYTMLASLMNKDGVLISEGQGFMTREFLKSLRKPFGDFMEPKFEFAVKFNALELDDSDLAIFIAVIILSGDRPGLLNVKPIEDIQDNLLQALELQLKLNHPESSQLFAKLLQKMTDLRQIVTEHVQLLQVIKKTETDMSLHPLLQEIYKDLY
row,SMILES,activation
1,COc1cc(OC)nc(N/N=C(\c2ccccc2)c2ccncc2)n1,-0.95% (inactive)
2,CCCC/S(C)=N/S(=O)(=O)c1ccc(C)cc1 (configuration not stated),4.28% (inactive)
3,Cn1ccc(=NC=C(C#N)C#N)c2ccccc21,-3.24% (inactive)
4,Cc1ccc(C(=O)COC(=O)CCN2C(=O)C3C4CC(C(Br)C4Br)C3C2=O)cc1 (configuration not stated),3.47% (inactive)
5,O=C1c2cccc(OCC(=O)N3N=C(c4cccs4)CC3c3ccc(F)cc3)c2CCN1Cc1ccccc1 (configuration not stated),0.84% (inactive)
6,O=C(Nc1ccc(N2CCN(C(=O)C3CC3)CC2)cc1)c1cccs1,4.68% (inactive)
7,CCn1c(=O)cc(SCC(=O)NCCC2=CCCCC2)c2ccccc21,16.9% (inactive)
8,COc1ccc(C(=O)NCc2nnc(SCCOc3ccccc3)n2C)cc1,0.32% (inactive)
9,Cc1cccc(C(=O)OCC(=O)NCC(C)C)c1O,1.94% (inactive)
10,C/C(=N\Nc1ccc([N+](=O)[O-])cc1)c1ccc(-n2nncc2C(C)(C)C)cc1,-9.74% (inactive)
11,O=C(NCc1nnc(SCC(=O)N2CCC(Cc3ccccc3)CC2)o1)c1ccco1,0.71% (inactive)
12,CC(=O)NC1C(OCc2ccccc2)OC(COC(C)=O)C(OC(C)=O)C1OC(C)=O (configuration not stated),4.63% (inactive)
13,CSc1c(SCc2ccccc2)cnn(Cc2ccccc2)c1=O,28% (active)
14,CC(C)CNC(=O)COC(=O)c1ccccc1OCC(=O)Nc1ccc(Br)cc1,23.8% (active)
15,NC(=O)CSc1oc(-c2cccs2)nc1S(=O)(=O)c1ccccc1,36.9% (active)
16,N#Cc1ccsc1NC(=O)CN1CCN(S(=O)(=O)c2cc(Cl)ccc2Cl)CC1,0.56% (inactive)
17,COc1cccc(-n2c(=O)c3c(C)c(C(=O)N(C)C)sc3n(CC(=O)NCCc3ccc(OC)c(OC)c3)c2=O)c1,9.15% (inactive)
18,COc1cc2c(cc1OC)C(Nc1ccc(S(N)(=O)=O)cc1)=NC(C)(C)C2,77.9% (active)
19,COC(=O)Cn1c(=NC(=O)c2cc(OC)c(OC)c(OC)c2)sc2cc(OC)ccc21,-0.43% (inactive)
20,Cc1ccc(NC(=O)CCOc2ccccc2)cc1S(=O)(=O)Nc1ccccc1Cl,3.41% (inactive)
21,NS(=O)(=O)c1ccc(CCNC(=S)Nc2ccc(S(N)(=O)=O)cc2)cc1,4.85% (inactive)

row,SMILES,activation
1,Cc1ccc(NC(=O)c2ccc(Oc3ncccn3)cc2)cc1,3.49% (inactive)
2,COc1ccc2c(Cl)c(C(=O)NCc3ccco3)sc2c1,4.82% (inactive)
3,O=C(CSc1nc2c(cnn2-c2ccc(F)cc2)c(=O)[nH]1)N1CCCCCC1,5.39% (inactive)
4,CC(=O)c1ccc(-n2nnnc2SCC(=O)N2CCN(C(=O)c3ccco3)CC2)cc1,-5.53% (inactive)
5,CNC(=O)c1ccsc1NC(=O)c1ccc(S(=O)(=O)N2CCOCC2)cc1,14.3% (inactive)
6,O=C(CSc1cccc2cccnc12)N/N=C/c1cccnc1,27.4% (active)
7,CC(=O)Nc1ccc(S(=O)(=O)NC(C)C(=O)OCC(=O)NC2CCCC2)cc1 (configuration not stated),-3.44% (inactive)
8,O=C(Nc1ccc2cn[nH]c2c1)c1ccc(S(=O)(=O)N2CCOCC2)cc1,3.19% (inactive)
9,CCCOc1ccc(N/C=C/C(=O)C(C)(C)C)cc1,-1.64% (inactive)
10,O=C(Nn1cnnc1)c1ccc([N+](=O)[O-])cc1,8.86% (inactive)
11,N#Cc1c(N)nc2c(c1N)CC(C(F)(F)F)O2 (configuration not stated),2.19% (inactive)
12,O=C(Cc1ccc(Br)cc1)N1CCN(c2ccccn2)CC1,4.3% (inactive)
13,Cc1cccc2cc(C#N)c(N3CCCC3)nc12,-7.68% (inactive)
14,Cn1c(-c2sccc2OCc2cccc(C(F)(F)F)c2)n[nH]c1=S,3.72% (inactive)
15,O=C(CSc1c2c(nc3ccc(Cl)cc13)CCCC2)NCc1ccco1,30.9% (active)
16,Cc1ccc(NC(=O)c2ccc(S(=O)(=O)NCC3CCCO3)cc2)cc1C (configuration not stated),-6.15% (inactive)
17,Cc1nc2ccccc2cc1OCc1ccc(F)cc1,4.89% (inactive)
18,CC(C(=O)N1CCOCC1)N1c2cccc3cccc(c23)S1(=O)=O (configuration not stated),28.1% (active)
19,c1ccc2sc(NN=C3CCCC3)nc2c1,-0.8% (inactive)
20,CCOC(=O)N/N=C/c1cccnc1,3.1% (inactive)
21,COc1cccc(NC(=O)C(Sc2nc3ccccc3c(=O)n2CC(C)C)c2ccccc2)c1 (configuration not stated),1.13% (inactive)

row,SMILES,activation
1,CCOC(=O)c1c(NC(=O)CNC2CCCc3ccccc32)sc(C(N)=O)c1C (configuration not stated),19.8% (inactive)
2,COc1ccc(C(=O)Nc2ccc3nc(N4CCCCC4)cc(C)c3c2)cc1OC,4.19% (inactive)
3,COC(=O)CSc1nccc(-c2cccs2)n1,0.01% (inactive)
4,CN(C)S(=O)(=O)c1cccc(NC(=S)NCc2ccc3c(c2)OCO3)c1,4.42% (inactive)
5,CC1=NCCN1S(=O)(=O)c1cccc([N+](=O)[O-])c1,0.1% (inactive)
6,C=CCC(C(=O)c1ccccc1)[N+](C)(C)CC=C (configuration not stated),1.14% (inactive)
7,COc1cccc(NCCC(=O)c2cccc([N+](=O)[O-])c2)c1,7.36% (inactive)
8,COc1ccc(CC(NC(C)=O)C(=O)NC2CCN(C(=O)c3ccc(OC)c(OC)c3)CC2)cc1OC (configuration not stated),-1.68% (inactive)
9,O=C(Oc1ccccc1)Oc1ccc2c(c1)oc(=O)c1ccccc12,48.7% (active)
10,CCCCOC(=O)c1ccc(NC(c2ccc(C)cc2)P(=O)(OC)OC)cc1 (configuration not stated),7.71% (inactive)
11,Cn1c(=O)cc(SCC(=O)N2CCCC2)c2cc(Cl)ccc21,61.1% (active)
12,Cc1cc(C)c2c(c1)cc(C)c1nnc(SCC(=O)Nc3cc(C)on3)n12,26.5% (active)
13,Cc1ccc(-c2csc(SCC(=O)Nc3cc(C)on3)n2)cc1,-2.51% (inactive)
14,O=C(O)Cc1sc(-c2ccc(C(=O)O)cc2)nc1-c1ccccc1,10.9% (inactive)
15,CC(=O)N/N=C(\C)c1ccc(Br)cc1Br,-4.44% (inactive)
16,COc1ccc(CC(=O)N2N=C(C)CC2(O)C(F)(F)F)cc1 (configuration not stated),4.95% (inactive)
17,CC(C)(C)C(=O)NC(NC(=S)Nc1ccc(S(N)(=O)=O)cc1)C(Cl)(Cl)Cl (configuration not stated),-5.23% (inactive)
18,O=c1c2ccccc2c(-c2ccccc2)nn1Cc1ccccc1,-3.47% (inactive)
19,CN1CCC(=NNC(=O)CN(c2cccc(Cl)c2)S(C)(=O)=O)CC1,10.8% (inactive)
20,CS(=O)(=O)N1CCc2cc(C(=O)Nc3ccccc3)ccc21,-4.48% (inactive)
